# Assay results taken from ChEMBL document CHEMBL2218924, “A broad activity screen in support of a chemogenomic map for kinase signalling research and drug discovery” (Biochem J, 2013).
# Tests used:
# [1] = biological target: Serine/threonine-protein kinase PAK 4 (Homo sapiens) (UniProt O96013); settings: at 10 µM
# [2] = biological target: Serine/threonine-protein kinase PAK 6 (Homo sapiens) (UniProt Q9NQU5); settings: at 10 µM
# [3] = biological target: Activated CDC42 kinase 1 (Homo sapiens) (UniProt Q07912); settings: at 1 µM
# [4] = biological target: Activated CDC42 kinase 1 (Homo sapiens) (UniProt Q07912); settings: at 10 µM
# [5] = biological target: ALK tyrosine kinase receptor (Homo sapiens) (UniProt Q9UM73); settings: at 1 µM
# Sequence of ALK tyrosine kinase receptor (Homo sapiens) (Q9UM73 19-1620 limits assumed): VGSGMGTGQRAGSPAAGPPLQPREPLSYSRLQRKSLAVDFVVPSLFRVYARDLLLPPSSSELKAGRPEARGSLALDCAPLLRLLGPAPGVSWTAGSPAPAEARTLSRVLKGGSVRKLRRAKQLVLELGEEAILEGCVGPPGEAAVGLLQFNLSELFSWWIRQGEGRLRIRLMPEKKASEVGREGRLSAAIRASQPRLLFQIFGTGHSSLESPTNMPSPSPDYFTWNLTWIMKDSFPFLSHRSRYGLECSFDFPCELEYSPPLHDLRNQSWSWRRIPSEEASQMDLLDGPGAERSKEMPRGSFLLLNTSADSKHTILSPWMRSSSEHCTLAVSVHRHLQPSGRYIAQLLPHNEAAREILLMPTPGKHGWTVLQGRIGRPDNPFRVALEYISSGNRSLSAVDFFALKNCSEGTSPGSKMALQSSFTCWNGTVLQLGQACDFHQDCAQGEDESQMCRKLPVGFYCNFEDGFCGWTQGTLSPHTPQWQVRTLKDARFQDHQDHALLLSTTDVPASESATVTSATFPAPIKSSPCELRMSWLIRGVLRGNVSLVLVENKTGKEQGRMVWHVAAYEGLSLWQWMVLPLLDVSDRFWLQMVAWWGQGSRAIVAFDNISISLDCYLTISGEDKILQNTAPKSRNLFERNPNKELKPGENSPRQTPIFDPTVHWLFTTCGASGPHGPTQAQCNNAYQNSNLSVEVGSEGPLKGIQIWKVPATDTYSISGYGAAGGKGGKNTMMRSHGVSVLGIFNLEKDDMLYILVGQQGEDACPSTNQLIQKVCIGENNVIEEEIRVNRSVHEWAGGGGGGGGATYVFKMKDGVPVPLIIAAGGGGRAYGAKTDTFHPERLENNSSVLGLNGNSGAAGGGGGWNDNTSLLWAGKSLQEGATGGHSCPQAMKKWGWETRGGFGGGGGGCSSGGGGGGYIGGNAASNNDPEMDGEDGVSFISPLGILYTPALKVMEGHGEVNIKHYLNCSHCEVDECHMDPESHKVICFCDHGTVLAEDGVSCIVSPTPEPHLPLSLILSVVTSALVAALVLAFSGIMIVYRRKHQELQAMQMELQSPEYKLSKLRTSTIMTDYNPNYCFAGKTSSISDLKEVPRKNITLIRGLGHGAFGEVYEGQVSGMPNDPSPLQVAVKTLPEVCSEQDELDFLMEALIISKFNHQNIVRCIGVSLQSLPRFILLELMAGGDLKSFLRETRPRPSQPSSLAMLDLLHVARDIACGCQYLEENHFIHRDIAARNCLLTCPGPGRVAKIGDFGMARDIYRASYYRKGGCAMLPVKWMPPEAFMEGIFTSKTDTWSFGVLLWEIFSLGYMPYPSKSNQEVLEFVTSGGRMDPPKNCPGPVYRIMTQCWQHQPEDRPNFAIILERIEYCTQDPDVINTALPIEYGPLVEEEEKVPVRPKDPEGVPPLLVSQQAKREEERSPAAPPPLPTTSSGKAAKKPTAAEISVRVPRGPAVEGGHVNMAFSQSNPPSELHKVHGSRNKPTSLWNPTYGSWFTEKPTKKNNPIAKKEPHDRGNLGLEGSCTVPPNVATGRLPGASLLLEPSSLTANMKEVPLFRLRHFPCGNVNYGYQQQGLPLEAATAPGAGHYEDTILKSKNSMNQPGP
# [6] = biological target: ALK tyrosine kinase receptor (Homo sapiens) (UniProt Q9UM73); settings: at 10 µM
# [7] = biological target: T1, AMP-activated protein kinase (AMPK) alpha-1/beta-1/gamma-1 (Homo sapiens) (UniProt P54619+Q9Y478+Q13131); settings: at 1 µM
# T1 sequence (P54619 whole entry): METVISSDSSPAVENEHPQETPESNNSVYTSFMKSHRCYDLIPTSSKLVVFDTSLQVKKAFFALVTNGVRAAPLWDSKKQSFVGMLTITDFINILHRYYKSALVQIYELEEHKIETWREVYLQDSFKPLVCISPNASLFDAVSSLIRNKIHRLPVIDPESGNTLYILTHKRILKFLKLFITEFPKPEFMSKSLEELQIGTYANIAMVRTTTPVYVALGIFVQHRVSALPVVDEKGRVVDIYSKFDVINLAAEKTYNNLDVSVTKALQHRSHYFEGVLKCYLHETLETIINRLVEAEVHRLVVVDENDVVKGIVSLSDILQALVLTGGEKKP
# T1 sequence (Q13131 whole entry partner): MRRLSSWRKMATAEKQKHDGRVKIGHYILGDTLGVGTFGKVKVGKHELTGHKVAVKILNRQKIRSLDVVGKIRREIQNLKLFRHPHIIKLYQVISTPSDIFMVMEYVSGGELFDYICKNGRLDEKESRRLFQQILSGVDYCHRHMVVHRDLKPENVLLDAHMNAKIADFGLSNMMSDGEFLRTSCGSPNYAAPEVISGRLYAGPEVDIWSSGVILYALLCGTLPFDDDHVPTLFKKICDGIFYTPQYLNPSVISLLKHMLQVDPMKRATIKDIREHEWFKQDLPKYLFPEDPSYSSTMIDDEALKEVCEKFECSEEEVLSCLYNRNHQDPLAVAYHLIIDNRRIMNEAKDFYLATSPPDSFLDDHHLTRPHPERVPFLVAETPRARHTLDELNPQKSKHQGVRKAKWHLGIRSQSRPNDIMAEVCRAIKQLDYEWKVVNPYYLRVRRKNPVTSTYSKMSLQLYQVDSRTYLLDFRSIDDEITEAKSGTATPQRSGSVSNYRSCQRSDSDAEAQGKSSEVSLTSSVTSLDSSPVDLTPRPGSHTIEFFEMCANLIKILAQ
# T1 sequence (Q9Y478 2-270 partner limits assumed): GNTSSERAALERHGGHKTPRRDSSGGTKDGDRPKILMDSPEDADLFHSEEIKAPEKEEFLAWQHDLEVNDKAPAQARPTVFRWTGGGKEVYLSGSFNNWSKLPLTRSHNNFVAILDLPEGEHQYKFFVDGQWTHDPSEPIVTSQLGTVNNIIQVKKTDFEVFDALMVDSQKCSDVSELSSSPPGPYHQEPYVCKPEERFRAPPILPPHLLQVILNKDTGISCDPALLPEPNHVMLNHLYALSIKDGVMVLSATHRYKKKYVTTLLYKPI
# [8] = biological target: T1, AMP-activated protein kinase (AMPK) alpha-1/beta-1/gamma-1 (Homo sapiens); settings: at 10 µM
# [9] = biological target: T2, NUAK family SNF1-like kinase 1 (Homo sapiens) (UniProt O60285); settings: at 1 µM
# T2 sequence (whole entry): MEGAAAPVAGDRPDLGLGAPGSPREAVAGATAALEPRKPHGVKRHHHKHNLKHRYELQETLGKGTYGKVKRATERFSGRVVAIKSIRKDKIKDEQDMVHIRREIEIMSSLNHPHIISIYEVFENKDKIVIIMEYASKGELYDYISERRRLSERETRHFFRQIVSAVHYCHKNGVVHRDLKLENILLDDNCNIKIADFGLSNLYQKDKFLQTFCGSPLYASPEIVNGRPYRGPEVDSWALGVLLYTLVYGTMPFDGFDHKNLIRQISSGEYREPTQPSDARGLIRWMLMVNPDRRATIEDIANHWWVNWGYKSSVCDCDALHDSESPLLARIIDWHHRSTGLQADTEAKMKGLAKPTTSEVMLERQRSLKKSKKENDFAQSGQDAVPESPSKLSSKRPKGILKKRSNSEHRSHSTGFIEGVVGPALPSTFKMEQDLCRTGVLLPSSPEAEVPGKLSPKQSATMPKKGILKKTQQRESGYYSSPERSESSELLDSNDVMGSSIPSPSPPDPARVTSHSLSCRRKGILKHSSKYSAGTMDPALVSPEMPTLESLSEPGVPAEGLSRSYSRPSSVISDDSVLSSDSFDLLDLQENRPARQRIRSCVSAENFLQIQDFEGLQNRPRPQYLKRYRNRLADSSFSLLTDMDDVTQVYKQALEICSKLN
# [10] = biological target: T2, NUAK family SNF1-like kinase 1 (Homo sapiens); settings: at 10 µM
# [11] = biological target: Serine/threonine-protein kinase PAK 5 (Homo sapiens) (UniProt Q9P286); settings: at 1 µM
# Sequence of Serine/threonine-protein kinase PAK 5 (Homo sapiens) (Q9P286 whole entry, looked up): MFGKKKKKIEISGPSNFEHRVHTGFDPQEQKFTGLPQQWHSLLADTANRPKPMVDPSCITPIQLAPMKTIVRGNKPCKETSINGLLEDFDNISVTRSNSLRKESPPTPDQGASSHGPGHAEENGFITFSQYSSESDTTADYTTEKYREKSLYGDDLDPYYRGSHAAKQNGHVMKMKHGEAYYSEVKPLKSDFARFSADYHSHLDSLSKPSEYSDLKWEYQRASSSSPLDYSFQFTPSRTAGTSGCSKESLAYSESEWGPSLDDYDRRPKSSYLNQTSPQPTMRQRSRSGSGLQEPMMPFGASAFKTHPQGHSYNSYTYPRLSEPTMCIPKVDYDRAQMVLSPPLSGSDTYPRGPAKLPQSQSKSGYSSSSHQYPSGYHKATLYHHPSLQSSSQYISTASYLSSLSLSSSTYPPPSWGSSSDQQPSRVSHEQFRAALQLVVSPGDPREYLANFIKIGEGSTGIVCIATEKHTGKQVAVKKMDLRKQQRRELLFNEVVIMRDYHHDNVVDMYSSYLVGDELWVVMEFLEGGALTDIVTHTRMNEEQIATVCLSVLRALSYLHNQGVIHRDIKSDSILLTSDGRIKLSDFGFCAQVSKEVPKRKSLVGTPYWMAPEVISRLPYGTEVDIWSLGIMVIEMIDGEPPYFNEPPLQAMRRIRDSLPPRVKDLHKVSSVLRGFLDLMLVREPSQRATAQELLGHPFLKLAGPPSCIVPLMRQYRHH
# [12] = biological target: Serine/threonine-protein kinase PAK 5 (Homo sapiens) (UniProt Q9P286); settings: at 10 µM
# [13] = biological target: T3, AMP-activated protein kinase, AMPK (Homo sapiens) (UniProt P54646+O43741+P54619+Q9UGJ0+Q9Y478+Q13131+Q9UGI9); settings: at 10 µM
# [14] = biological target: T4, Mitogen-activated protein kinase kinase kinase 5 (Homo sapiens) (UniProt Q99683); settings: at 1 µM
# T4 sequence (whole entry): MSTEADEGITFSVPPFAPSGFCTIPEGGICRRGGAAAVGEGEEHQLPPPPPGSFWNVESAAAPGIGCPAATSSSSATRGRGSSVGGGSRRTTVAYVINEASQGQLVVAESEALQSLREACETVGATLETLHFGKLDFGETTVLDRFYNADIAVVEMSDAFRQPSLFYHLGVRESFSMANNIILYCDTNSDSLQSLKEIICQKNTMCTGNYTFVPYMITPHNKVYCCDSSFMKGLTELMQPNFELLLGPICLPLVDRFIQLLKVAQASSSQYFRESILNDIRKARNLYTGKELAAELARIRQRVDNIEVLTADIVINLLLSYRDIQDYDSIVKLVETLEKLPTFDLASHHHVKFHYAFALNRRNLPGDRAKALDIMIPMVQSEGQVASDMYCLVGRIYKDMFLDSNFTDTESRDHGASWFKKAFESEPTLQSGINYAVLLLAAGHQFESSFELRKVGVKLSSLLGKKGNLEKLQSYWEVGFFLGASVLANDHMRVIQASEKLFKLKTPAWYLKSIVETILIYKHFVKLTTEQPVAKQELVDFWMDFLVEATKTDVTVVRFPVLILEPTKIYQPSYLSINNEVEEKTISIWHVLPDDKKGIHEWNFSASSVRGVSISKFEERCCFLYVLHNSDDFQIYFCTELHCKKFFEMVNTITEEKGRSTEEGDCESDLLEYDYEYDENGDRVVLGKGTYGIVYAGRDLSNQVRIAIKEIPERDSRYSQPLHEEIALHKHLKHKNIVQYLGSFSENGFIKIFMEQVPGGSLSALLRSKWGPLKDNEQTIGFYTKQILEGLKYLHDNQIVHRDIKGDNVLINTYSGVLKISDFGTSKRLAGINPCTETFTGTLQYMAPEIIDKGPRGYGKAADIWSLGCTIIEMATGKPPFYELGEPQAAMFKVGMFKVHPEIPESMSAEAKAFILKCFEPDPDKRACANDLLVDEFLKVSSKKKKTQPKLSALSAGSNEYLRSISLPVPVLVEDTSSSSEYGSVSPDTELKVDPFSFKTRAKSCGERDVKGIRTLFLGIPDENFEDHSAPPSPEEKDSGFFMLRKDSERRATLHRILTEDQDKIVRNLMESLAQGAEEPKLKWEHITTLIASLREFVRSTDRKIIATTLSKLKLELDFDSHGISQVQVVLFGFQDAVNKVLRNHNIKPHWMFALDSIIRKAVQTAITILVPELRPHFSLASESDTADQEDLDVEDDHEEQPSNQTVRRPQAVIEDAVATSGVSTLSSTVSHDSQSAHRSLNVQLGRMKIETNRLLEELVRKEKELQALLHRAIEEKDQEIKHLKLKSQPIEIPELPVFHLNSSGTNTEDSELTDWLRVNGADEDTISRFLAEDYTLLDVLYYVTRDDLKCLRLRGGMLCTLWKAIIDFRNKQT
# [15] = biological target: Serine/threonine-protein kinase PAK 6 (Homo sapiens) (UniProt Q9NQU5); settings: at 1 µM
# [16] = biological target: T5, Activin receptor type-1B (Homo sapiens) (UniProt P36896); settings: at 1 µM
# T5 sequence (whole entry): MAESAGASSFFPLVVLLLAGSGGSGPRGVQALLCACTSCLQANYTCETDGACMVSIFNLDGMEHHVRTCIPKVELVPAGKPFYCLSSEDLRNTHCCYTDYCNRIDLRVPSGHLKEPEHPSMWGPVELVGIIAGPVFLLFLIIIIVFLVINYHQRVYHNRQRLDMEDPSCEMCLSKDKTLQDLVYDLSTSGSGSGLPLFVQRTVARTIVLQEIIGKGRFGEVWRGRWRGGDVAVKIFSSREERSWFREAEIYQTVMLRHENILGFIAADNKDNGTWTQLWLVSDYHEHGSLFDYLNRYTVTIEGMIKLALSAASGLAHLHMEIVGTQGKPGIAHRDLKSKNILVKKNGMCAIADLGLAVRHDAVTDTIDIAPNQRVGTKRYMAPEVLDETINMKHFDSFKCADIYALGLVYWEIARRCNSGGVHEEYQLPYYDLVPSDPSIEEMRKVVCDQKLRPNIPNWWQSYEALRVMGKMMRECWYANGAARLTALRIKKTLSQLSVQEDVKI
# [17] = biological target: T5, Activin receptor type-1B (Homo sapiens); settings: at 10 µM
# [18] = biological target: T3, AMP-activated protein kinase, AMPK (Homo sapiens); settings: at 1 µM
# [19] = biological target: PAS domain-containing serine/threonine-protein kinase (Homo sapiens) (UniProt Q96RG2); settings: at 10 µM
# [20] = biological target: Serine/threonine-protein kinase PAK 4 (Homo sapiens) (UniProt O96013); settings: at 1 µM
# Sequence of Serine/threonine-protein kinase PAK 4 (Homo sapiens) (O96013 whole entry, looked up): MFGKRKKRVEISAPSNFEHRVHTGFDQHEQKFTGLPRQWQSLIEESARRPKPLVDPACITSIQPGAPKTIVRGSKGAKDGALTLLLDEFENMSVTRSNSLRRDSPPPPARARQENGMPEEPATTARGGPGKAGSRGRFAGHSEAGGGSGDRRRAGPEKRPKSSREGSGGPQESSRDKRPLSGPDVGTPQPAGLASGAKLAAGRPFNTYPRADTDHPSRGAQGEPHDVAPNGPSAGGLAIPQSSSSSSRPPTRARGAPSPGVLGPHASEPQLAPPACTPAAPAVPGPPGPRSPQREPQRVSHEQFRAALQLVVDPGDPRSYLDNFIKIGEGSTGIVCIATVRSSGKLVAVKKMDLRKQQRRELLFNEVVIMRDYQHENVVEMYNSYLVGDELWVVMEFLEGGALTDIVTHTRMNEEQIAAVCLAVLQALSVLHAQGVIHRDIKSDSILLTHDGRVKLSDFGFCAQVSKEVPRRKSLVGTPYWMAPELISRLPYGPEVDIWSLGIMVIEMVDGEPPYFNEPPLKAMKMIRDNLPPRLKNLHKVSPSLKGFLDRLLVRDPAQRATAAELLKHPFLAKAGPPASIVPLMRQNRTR
# Sequence of Serine/threonine-protein kinase PAK 6 (Homo sapiens) (Q9NQU5 whole entry, looked up): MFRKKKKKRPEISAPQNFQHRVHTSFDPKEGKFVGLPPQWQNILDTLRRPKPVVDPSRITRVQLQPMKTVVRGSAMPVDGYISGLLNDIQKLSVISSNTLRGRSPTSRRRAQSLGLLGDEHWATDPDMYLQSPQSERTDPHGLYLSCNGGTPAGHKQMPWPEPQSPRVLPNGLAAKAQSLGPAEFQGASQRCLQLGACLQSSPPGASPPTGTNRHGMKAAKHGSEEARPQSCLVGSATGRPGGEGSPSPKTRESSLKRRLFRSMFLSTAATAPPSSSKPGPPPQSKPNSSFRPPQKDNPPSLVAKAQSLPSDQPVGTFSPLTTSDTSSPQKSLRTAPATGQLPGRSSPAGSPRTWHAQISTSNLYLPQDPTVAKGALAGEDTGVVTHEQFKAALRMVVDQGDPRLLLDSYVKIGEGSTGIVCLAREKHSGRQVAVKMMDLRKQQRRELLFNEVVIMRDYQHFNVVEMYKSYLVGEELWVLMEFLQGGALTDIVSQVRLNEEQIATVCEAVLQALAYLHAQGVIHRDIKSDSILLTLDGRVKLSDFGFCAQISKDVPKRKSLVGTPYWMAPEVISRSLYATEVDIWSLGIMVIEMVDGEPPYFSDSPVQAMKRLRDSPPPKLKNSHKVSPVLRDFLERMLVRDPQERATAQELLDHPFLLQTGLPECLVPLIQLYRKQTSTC
Compound,residual activity [1],residual activity [2],residual activity [3],residual activity [4],residual activity [5],residual activity [6],residual activity [7],residual activity [8],residual activity [9],residual activity [10],residual activity [11],residual activity [12],residual activity [13],residual activity [14],residual activity [15],residual activity [16],residual activity [17],residual activity [18],residual activity [19],residual activity [20]
Cc1cc(C)c(/C=C2\C(=O)Nc3ccccc32)[nH]1,69%,62%,52%,18%,37%,13%,55%,29%,35%,19%,,,,,,,,,,
NC(=O)c1cccc(-c2cc(Nc3ccc(OC(F)(F)F)cc3)ncn2)c1,,,,86%,,,99%,93%,,90%,92%,84%,83%,90%,,,,,,
Nc1nc(Nc2ccc(S(N)(=O)=O)cc2)nn1C(=O)c1c(F)cccc1F,17%,34%,50%,9%,77%,38%,58%,11%,4%,7%,71%,24%,15%,102%,79%,100%,47%,47%,,
Fc1ccc(-c2nc3n(c2-c2ccncc2)CCS3)cc1,,,87%,79%,86%,94%,,,,90%,,,,96%,,100%,29%,,,
COc1ccc2c(c1)c(C1=C(c3c[nH]c4ccccc34)C(=O)NC1=O)cn2CCCN(C)C,,,65%,21%,80%,64%,52%,11%,37%,10%,,,5%,,,,47%,38%,32%,
Nc1ncnc2c1cnn2-c1ccccc1,,86%,91%,61%,79%,,96%,90%,99%,87%,92%,,83%,100%,92%,,,,92%,
CCCCc1c(-c2ccc(O)cc2)[nH]c2nccnc12,,47%,26%,6%,71%,37%,85%,71%,12%,16%,56%,36%,67%,93%,94%,88%,34%,75%,,
O=C(Nc1nc2ccccc2n1CCN1CCOCC1)c1cccc([N+](=O)[O-])c1,,,81%,55%,70%,75%,,,,66%,,,83%,113%,,,,79%,84%,
O=C1Nc2ccccc2/C1=C\c1c(Cl)[nH]c2ccccc12,,85%,84%,48%,81%,49%,,,,46%,,,58%,,,,,,67%,
O=C1NC(=O)C(c2cn(CCCO)c3ncccc23)=C1c1cnccn1,,75%,82%,71%,84%,67%,92%,75%,62%,50%,,,80%,78%,78%,83%,,94%,89%,
CC(C)(C)c1nc2c3ccc(F)cc3c3c(=O)[nH]ccc3c2[nH]1,,68%,10%,0%,30%,11%,33%,31%,8%,9%,,,23%,81%,,,,20%,,
O=C(c1ccccc1)c1ccc(N2CCOCC2)cc1O,,85%,94%,72%,78%,,98%,72%,,90%,92%,114%,81%,91%,82%,123%,,89%,78%,
O=S(=O)(NCCNC/C=C/c1ccc(Br)cc1)c1cccc2cnccc12,,55%,77%,43%,,,52%,15%,42%,11%,,,19%,,,,,60%,81%,
COc1cc2nccc(Oc3ccc(NC(=O)Nc4cc(C)on4)c(Cl)c3)c2cc1OC,,54%,20%,6%,,,,,,,82%,52%,82%,,104%,105%,57%,,62%,
O=S(=O)(c1cccc2cnccc12)N1CCCNCC1,101%,,,,,74%,,,,52%,,,,,,,,,,106%
CN([C@@H](Cc1ccc(OS(=O)(=O)c2cccc3cnccc23)cc1)C(=O)N1CCN(c2ccccc2)CC1)S(=O)(=O)c1cccc2cnccc12,,50%,100%,,74%,57%,,,,,115%,72%,86%,115%,84%,,86%,,79%,
O=c1c(-c2ccc(F)cc2)c(-c2ccncc2)[nH]n1-c1ccc(Cl)cc1,,,,66%,,65%,,,,,,,,100%,,,22%,,,
COc1cc2c(cc1OC)-c1n[nH]c(Nc3cccc(F)c3)c1C2,,99%,,,74%,,80%,65%,,68%,,,69%,74%,98%,,,,,
